# Results: PubChem BioAssay (NCI)
# Values joined by “and” are separate entries in the source; they are usually repeats but may differ in a detail not shown here. Equal values may be shown once. The panel holds about 83,000 compounds, 20% with a hit somewhere; the sample as a whole holds those more often.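 Activity criterion: percent growth below 10, measured after cells in 96-well plates were exposed to a single compound concentration for 48 hours.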 A number with no mark means an inactive call. Active and inactive are the calls of the source.
# Tested on: HL-60(TB) leukemia
# Experiment: NCI-60 one-dose screen, 48 h (100 = growth as untreated, 0 = no growth, -100 = all killed)
# Details: 10 µM unless noted
row,SMILES,growth
1,c1cc(N2CCCC2)c2nc(-c3[nH]ncc3Nc3ncnc4[nH]ccc34)[nH]c2c1,-15.9% (active)
2,COc1ccc(C(=O)c2nc3ccccc3n2CC(=O)c2ccc(Cl)cc2)cc1,-13.2% (active)
3,C=COC(=O)CCOCC(CC)CCCC (centres undefined),91.8%
4,COc1cc(NCCCCCNC(C)C)c2ncccc2c1,104% and 58.4%
5,Cc1cc(OC(=O)c2ccc([N+](=O)[O-])cc2)nc2[nH]c(=O)sc12,99.5%
6,COC(=O)CC1=C(c2ccc([N+](=O)[O-])cc2)CCC1=O,100%
7,CN1CCN(CCC=C2c3ccccc3Sc3ccc(S(=O)(=O)N(C)C)cc32)CC1,91.3% and 80.6%
8,CN1C(=O)/C(=C/c2nc(-c3cccc(F)c3)n3ccccc23)c2ccccc21,92.6%
9,COc1cccc(C2CC(c3cc(OC)c(OC)c(OC)c3)=NN2)c1 (centres undefined),55.1%
10,FC(F)(F)c1cccc(Nc2ccccc2)c1,92.7%
11,Nc1ccccc1SC1CC(=O)N(c2cccc3ccccc23)C1=O (centres undefined),97%
12,COc1ccc(C(=O)Nc2ncc(Cc3cccc(Cl)c3)s2)cc1OC,11.1%
13,COc1ccc(-c2nsc3c2NC(=O)CC3c2ccc(Cl)cc2)cc1 (centres undefined),80.1%
14,N#Cc1c(-c2ccc(C(F)(F)F)cc2)cc(N2CC(O)C2)n2c1nc1ccccc12,118%
15,Cc1ccccc1C1=N[C@@H](Cc2ccccc2)C(=O)c2c(nc3ccccn23)N1,125%
16,CCN(C(C)=O)c1ccc([N+](=O)[O-])cc1,114%
17,Cc1ccc(C)c(C(O)(c2cc(C)ccc2C)C2(O)CCCCC2)c1,96.5%
18,NC(Cc1ccc(O)cc1)C(=O)N/N=C/c1ccccc1O (centres undefined),93.7%
19,COc1ccc(Nc2cc(C)nc(NCc3ccccc3)n2)cc1,11.3%
20,COc1ccccc1CNCCCN1C(=O)c2ccc3c4c(ccc(c24)C1=O)C(=O)N(CCCNCCCCNCCCCN)C3=O,-37.8% (active)

row,SMILES,growth
1,S=C(Nc1ccc(-c2nc(N3CCOCC3)c3cccn3n2)cc1)Nc1cccnc1,59.9%
2,Cn1c(N)c(N=O)c(=O)n(C)c1=O,105% and 89.8%
3,COc1ccc(C(=O)c2cc(C)c(OC)c(C)c2)c(OC)c1N(C(=O)C(Cl)Cl)C(=O)C(Cl)Cl,-32% (active)
4,O=C1c2ccccc2C(=O)c2c1oc1c2c(=O)[nH]c2ccccc21,2.26% (active)
5,CNNc1ncnc2c1cnn2-c1ccc(S(N)(=O)=O)cc1,83.5%
6,CN1CCN(Cc2ccc(NC(=O)c3ccc(C#N)c(C#Cc4cnc(N)c5ncccc45)c3)cc2C(F)(F)F)CC1,60.8%
7,CCOC(=O)c1sc2ncnc(Nc3ccc4c(cnn4C(=O)Nc4ccc(C)c(Cl)c4)c3)c2c1C,95.3%
8,Cc1cnc(C(=O)NNc2nc3sc4c(c3c(=O)n2C)C(C)CCC4)cn1 (centres undefined),-32.3% (active)
9,O=C(c1ccccc1)C1C(=O)N2C(=S)N(c3ccccc3)C(=O)C2C1c1ccc(Cl)cc1 (centres undefined),100%
10,CCC1S/C(=N\N=C(/C)c2ccco2)N(c2ccccc2)C1=O (centres undefined),106%
11,O=C(Nc1ccc(C2=NCCCN2)cc1)Nc1ccc(C2=NCCCN2)cc1,87.4%
12,CC1(CO)CCCC12OCCO2 (centres undefined),105%
13,NC(=O)Cc1nc(O)cc(=O)[nH]1,87.4%
14,O=S(=O)(NCCNc1cc(-c2cn(-c3ccccc3)nc2-c2cccc(O)c2)ccn1)c1cccc(F)c1,27.4%
15,COc1ccc2c(c1)C1(C(=O)N2)C(C#N)=C(c2ccccc2)Nc2c1c(-c1ccccc1)nn2-c1ccccc1 (centres undefined),3.96% (active)
16,Nc1n[nH]c2ccc([C@@H]3Nc4cc5c(cc4[C@H]4C6CCC(C6)[C@@H]34)C(=O)NC5)cc12 (some centres undefined),-39.2% (active)
17,N#Cc1c(NC(=O)c2ccco2)[n+]([O-])c2ccccc2[n+]1[O-],81.4%
18,CS(=O)(=O)c1ccc(-c2cc(-c3nnc(SCC(=O)Nc4ccc(C(=O)/C=C/c5ccc(Cl)cc5)cc4)n3-c3ccccc3)c3ccccc3n2)cc1,98.9%
19,O=S(=O)(Nc1ccc(-c2nc(-c3cccc(OCCN4CCOCC4)c3)c(-c3ccnc(Br)c3)[nH]2)cc1)c1ccccc1,-2.01% (active)
